# In PubChem BioAssay:
# Values without a mark were called inactive. This is one part of the list. The source made the active and inactive calls.
# Tests used:
# [1] = target: Inward rectifier potassium channel 2 (Mus musculus) (UniProt P35561); test: PubChem AID 2345; conditions: HEK293 Kir2.1, FluxOR thallium flux fluorescence; at 10 µM; stronger effect = higher value;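 also: 0% = vehicle mean plus 3 SD and 100% = vehicle minus no-stimulus blank window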
# [2] = target: Potassium voltage-gated channel subfamily KQT member 2 (Rattus norvegicus) (UniProt O88943); test: potentiators of retigabine-insensitive KCNQ2 W236L, mechanism study for KCNQ2 potentiator project, cell-based, rat KCNQ2 W236L, CHO, automated patch clamp (AID 2558); conditions: at 25 µM; outcome: automated patch clamp current
# [3] = target: Short transient receptor potential channel 4 (Mus musculus) (UniProt Q9QUQ5); test: mouse TRPC4 membrane potential modulation by TRPC6 hits, confirmation, selectivity assay for TRPC6 inhibitor project, cell-based, second specificity screen, HEK293 TRPC4/mu-opioid (AID 2776;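 active = compounds whose fluorescence signal differed from control wells by over 3 SD, either direction, in both duplicate plates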); conditions: HEK293 TRPC4/MOR, membrane potential dye fluorescence, at 10 µM, channel activated by saturating DAMGO dose; stronger effect = higher value
# [4] = system: transient receptor potential cation channel C4 (TRPC4), mouse; test: mouse TRPC4 modulation by TRPC6 hits, confirmation, selectivity assay for TRPC6 inhibitor project, cell-based, HEK293 TRPC4/mu-opioid, membrane potential dye (AID 2777;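 active = rise or fall in signal beyond 3 SD of buffer-only wells in both replicate plates, either sign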;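 also: integrated kinetic ratio of fluorescence range over baseline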); conditions: membrane potential fluorescence, at 10 µM
# [5] = nonspecific membrane potential effects, parental HEK293, confirmation, counter-screen for TRPC6 inhibitor project, cell-based, second counter screen (AID 2779;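 active = membrane potential signal moving either way by over 3 SD of the maximum-effect control, in both duplicate plates, meaning non-specific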); conditions: parental HEK293 membrane potential dye fluorescence; at 10 µM; maximal acetylcholine challenge after compound addition
# [6] = membrane potential modulation in parental HEK293, confirmation, counter-screen for TRPC6 inhibitor project, cell-based (AID 2780;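 active = membrane potential signal shifting up or down by more than 3 SD of buffer-only wells, on both duplicate plates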;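 as to membrane potential signal change: plate controls were buffer EC0 wells for no effect and acetylcholine ECmax wells for full effect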); conditions: parental HEK293 membrane potential dye fluorescence; at 10 µM
# [7] = target: Short transient receptor potential channel 6 (Mus musculus) (UniProt Q61143); test: mouse TRPC6 channel inhibitors, confirmation, HEK293 cells, membrane potential dye, duplicate (AID 488960;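 active = fluorescence ratio falls more than 5 SD below the full-stimulation control mean, in both duplicate runs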;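 as to inhibition: integrated fluorescence ratio of peak minus minimum over baseline after agonist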); conditions: ACh-evoked depolarization, at 10 µM; stronger effect = higher value
# [8] = target: Short transient receptor potential channel 6 (Mus musculus) (UniProt Q61143); test: mouse TRPC6 channel activators, confirmation, HEK293 cells, membrane potential dye, duplicate (AID 488961;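 active = ratio signal rise beyond 5 SD above unstimulated control wells' mean, seen in both duplicate runs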); conditions: HEK293-TRPC6 membrane potential dye fluorescence, FDSS, at 10 µM; stronger effect = higher value
# [9] = thallium flux activation in parental CHO cells, counter-screen for KCNQ1 potentiator project (AID 493006;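 active = duplicate-averaged activation above buffer control mean plus 5 SD of those controls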;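 also: fluorescence ratio of max minus min over baseline after K+ and Tl+ depolarization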); conditions: parental CHO-K1 cells, FluxOR thallium flux, at 10 µM; stronger effect = higher value
# [10] = target: Potassium voltage-gated channel subfamily KQT member 1 (Homo sapiens) (UniProt P51787); test: KCNQ1 potassium channel potentiators, confirmation, FluxOR thallium flux, CHO cells, duplicates (AID 493007;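 active = potentiation averaged over duplicate wells exceeding buffer-only control mean by more than 3 SD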;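 also: 0% = buffer-only wells and 100% = R-L3 activator control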); conditions: KCNQ1 cell line, FluxOR thallium flux fluorescence, at 10 µM; stronger effect = higher value, % of reference activator effect, buffer zero
# [11] = target: Potassium voltage-gated channel subfamily KQT member 2 (Rattus norvegicus) (UniProt O88943); test: rat KCNQ2 channel potentiation, selectivity assay for KCNQ1 potentiator project, KCNQ2-CHO-K1 cells (AID 493009;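 active = mean duplicate potentiation above the buffer control mean plus 5 SD of buffer wells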;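 also: assay conditions were tuned for KCNQ1 rather than KCNQ2 modulators; signal is max minus min fluorescence divided by baseline after thallium stimulus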); conditions: FluxOR thallium flux fluorescence, at 10 µM; stronger effect = higher value, scaled: buffer 0, activator control 100
# [12] = target: Potassium voltage-gated channel subfamily KQT member 1 (Homo sapiens) (UniProt P51787); test: KCNQ1 channel current potentiators, confirmation, orthogonal assay for KCNQ1 potentiator project, IonWorks patch clamp, KCNQ1-CHO cells (AID 493184;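 active = current rise at least 3 SD above the untreated control mean in each of two repeat wells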); conditions: automated patch clamp current, at 10 µM; stronger effect = higher value
# Chain of Potassium voltage-gated channel subfamily KQT member 1 (Homo sapiens) (P51787 whole entry, looked up): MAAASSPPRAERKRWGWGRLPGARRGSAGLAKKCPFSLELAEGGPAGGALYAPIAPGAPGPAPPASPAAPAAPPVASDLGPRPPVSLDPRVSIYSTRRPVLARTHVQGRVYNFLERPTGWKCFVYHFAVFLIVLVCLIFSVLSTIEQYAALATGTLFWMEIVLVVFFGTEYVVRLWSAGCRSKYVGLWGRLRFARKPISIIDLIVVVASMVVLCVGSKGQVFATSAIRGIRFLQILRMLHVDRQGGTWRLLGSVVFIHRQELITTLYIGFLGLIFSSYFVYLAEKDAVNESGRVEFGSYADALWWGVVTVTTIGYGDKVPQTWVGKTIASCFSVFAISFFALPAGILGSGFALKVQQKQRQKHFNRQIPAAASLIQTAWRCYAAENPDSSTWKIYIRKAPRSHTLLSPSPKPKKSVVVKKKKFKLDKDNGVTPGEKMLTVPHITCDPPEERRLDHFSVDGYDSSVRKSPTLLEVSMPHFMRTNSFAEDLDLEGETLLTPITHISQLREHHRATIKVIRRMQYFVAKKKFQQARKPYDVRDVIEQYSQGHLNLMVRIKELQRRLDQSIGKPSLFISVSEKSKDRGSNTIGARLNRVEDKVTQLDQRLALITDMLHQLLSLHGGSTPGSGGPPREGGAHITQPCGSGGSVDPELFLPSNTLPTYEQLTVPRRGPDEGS
# Chain of Short transient receptor potential channel 6 (Mus musculus) (Q61143 whole entry, looked up): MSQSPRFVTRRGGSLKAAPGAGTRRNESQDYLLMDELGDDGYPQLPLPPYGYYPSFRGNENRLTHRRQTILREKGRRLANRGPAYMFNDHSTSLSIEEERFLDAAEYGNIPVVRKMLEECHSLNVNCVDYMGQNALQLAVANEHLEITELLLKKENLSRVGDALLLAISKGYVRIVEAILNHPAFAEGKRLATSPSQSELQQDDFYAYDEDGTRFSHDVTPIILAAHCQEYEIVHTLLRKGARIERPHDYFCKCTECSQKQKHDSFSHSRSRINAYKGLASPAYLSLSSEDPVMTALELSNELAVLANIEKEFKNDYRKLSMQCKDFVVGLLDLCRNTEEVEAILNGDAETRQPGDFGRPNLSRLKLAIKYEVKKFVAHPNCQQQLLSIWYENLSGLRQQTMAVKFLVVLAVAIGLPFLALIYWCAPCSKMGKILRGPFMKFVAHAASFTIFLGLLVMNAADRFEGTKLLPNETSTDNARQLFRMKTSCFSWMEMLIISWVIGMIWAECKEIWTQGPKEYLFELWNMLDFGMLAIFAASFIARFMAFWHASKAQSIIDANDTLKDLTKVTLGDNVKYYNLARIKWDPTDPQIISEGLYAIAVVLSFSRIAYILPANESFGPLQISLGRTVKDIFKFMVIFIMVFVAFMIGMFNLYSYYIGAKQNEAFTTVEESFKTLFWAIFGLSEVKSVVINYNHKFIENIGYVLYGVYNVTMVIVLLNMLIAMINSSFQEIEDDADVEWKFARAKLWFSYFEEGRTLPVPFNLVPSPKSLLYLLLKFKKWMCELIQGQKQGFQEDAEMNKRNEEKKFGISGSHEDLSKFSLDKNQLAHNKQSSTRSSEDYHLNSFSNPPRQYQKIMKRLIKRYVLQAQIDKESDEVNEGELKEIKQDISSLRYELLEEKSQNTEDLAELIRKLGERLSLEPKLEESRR
# Chain of Inward rectifier potassium channel 2 (Mus musculus) (P35561 whole entry, looked up): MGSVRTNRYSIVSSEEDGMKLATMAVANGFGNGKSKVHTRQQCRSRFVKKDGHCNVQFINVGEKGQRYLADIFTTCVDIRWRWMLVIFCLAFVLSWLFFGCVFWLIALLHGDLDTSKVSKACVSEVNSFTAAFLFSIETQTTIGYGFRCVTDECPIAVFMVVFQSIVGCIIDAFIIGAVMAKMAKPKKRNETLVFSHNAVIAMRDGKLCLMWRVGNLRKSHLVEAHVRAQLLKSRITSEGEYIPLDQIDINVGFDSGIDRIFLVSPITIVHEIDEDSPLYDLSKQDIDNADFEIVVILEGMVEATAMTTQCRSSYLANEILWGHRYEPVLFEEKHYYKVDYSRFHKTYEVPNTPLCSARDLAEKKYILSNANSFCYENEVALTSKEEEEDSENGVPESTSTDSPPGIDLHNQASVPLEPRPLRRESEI
# Chain of Short transient receptor potential channel 4 (Mus musculus) (Q9QUQ5 whole entry, looked up): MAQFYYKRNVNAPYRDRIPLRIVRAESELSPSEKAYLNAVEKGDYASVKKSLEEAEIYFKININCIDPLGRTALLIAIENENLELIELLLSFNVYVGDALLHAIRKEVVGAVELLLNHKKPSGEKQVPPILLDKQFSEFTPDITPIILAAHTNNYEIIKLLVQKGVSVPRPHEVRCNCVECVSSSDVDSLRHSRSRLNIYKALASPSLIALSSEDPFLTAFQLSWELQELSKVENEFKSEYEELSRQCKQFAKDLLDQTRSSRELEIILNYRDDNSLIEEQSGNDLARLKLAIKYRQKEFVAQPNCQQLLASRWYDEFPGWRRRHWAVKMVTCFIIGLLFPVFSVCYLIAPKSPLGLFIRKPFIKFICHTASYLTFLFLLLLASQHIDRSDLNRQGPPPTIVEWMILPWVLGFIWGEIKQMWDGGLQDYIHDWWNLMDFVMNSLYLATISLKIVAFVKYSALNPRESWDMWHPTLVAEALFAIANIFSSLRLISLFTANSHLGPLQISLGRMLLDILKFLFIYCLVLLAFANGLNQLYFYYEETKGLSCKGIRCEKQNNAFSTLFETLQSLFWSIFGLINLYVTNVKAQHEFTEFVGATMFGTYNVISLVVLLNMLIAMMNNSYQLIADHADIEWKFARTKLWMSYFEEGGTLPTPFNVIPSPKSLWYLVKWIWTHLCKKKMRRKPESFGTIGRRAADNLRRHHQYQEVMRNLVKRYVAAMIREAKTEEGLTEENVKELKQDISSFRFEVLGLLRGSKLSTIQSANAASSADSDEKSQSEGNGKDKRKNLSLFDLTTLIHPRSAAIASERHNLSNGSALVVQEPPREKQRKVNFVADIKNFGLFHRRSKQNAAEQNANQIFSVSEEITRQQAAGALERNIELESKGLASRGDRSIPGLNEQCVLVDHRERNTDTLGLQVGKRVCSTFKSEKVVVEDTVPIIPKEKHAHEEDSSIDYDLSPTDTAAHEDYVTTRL
smiles,measurement,setting,value
Oc1c(Cl)cc(Cl)c(Cl)c1Cc1c(O)c(Cl)cc(Cl)c1Cl,activity over 3SD threshold,[1],-73.8%
same,outcome,[2],inactive
same,inhibition,[3],29.5% (active)
same,"activity change, negative = inhibition",[4],4.36% (active)
same,signal change vs control,[5],-19% (active)
same,membrane potential signal change,[6],2.04% (active)
same,inhibition,[7],96.7% (active)
same,outcome,[8],inactive
same,activation,[9],414% (active)
same,potentiation,[10],81.5% (active)
same,potentiation,[11],480% (active)
same,outcome,[12],inactive
Cc1ccc(CS(=O)(=O)c2ncc(Cl)c(C(=O)Nc3nnc(C)s3)n2)cc1,activity over 3SD threshold,[1],-51.4%
same,"current increase over 3SD of negative controls (%), stronger effect = higher value",[2],48.4% (active)
O=c1c2cc(Br)ccc2nc(-c2cccc(Cl)c2)n1O,outcome,[2],inactive
same,activation,[9],803% (active)
same,potentiation,[10],257% (active)
same,potentiation,[11],703% (active)
same,outcome,[12],inactive
CCCCOc1ccc(CSC(=N)N)cc1[N+](=O)[O-],inhibition,[3],77.5% (active)
same,outcome,[4],inactive
same,outcome,[5],inactive
same,membrane potential signal change,[6],-186% (active)
same,outcome,[7],inactive
same,outcome,[8],inactive
Cc1cc(C(=O)OCC(=O)Nc2ccc(F)c(F)c2)c(C)o1,outcome,[2],inactive
COc1ccc(NC(=O)CCCC2CCCCC2)c(OC)c1,outcome,[2],inactive
CC(C)(C)C1CCC(C(=O)NCC(c2cccs2)N2CCOCC2)CC1 (stereo not given),activity over 3SD threshold,[1],-57.7%
same,outcome,[2],inactive
CC(Nc1nc(N2CCCC2)nc2ccccc12)c1ccccc1 (stereo not given),outcome,[3],inactive
same,outcome,[4],inactive
same,outcome,[5],inactive
same,outcome,[6],inactive
same,outcome,[7],inactive
same,outcome,[8],inactive
Fc1cc(F)c2nc(Nc3nc4c(F)cccc4s3)sc2c1,outcome,[2],inactive
same,activation,[9],330% (active)
same,potentiation,[10],196% (active)
same,potentiation,[11],422% (active)
same,outcome,[12],inactive
